± gives the standard deviation of the averaged measurements. Over roughly 25,000 sequences, “ln(normalized median fluorescence intensity)” has its median near 8.9; the highest 2% begin near 10. The sample as a whole holds a higher share of the highest values than the screen did.
Tested on: PfAP2-LT AP2 domain (GST-tagged)
Test: gcPBM binding intensity (ln(normalized median fluorescence intensity)); higher = stronger DNA binding
Outline: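 Plasmodium falciparum DNA-binding domains carrying a GST tag were expressed in E. coli and applied for 1 h, at about 25 μg on average, to an Agilent 4 × 180k array. The array held primer-extended double-stranded 36-bp intergenic genomic probes together with negative controls, and binding took place in 1× PBS with 1% milk, 0.2 mg/ml BSA, 0.5% salmon testes DNA and 0.03% Triton X-100. An Alexa488 anti-GST antibody detected bound protein, and the array was scanned at 488 nm. Binding intensity is taken as the highest Masliner-normalised natural-log median intensity across replicate spots of either probe orientation.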

Sequence	gcPBM binding intensity (ln)
CTGATATATAGATGTAGTACATAAAAATGACGAATT [XGTACX_site5612]	8.99 ± 0.47
TTTTATGTTTTAAAATGTACGTGTCAATGAATAAGT [XGTACX_site6239]	8.52 ± 0.42
AAAAAAAAAAAATGTGCACACGCGTACACCCAAAAA [CACACA_site8614]	9.03 ± 0.4
ATATAATATATATATAAACACACAAAAAAAATTATA [CACACA_site8434]	8.97 ± 0.45
TTATATATATATATATGTACACATATATAACATGAT [XGTACX_site6643]	9.19 ± 0.28
ATTTATGAAAGAAATAGTACACACATAAACATTTGT [XGTACX_site5862]	9.03 ± 0.36
TATGAAATGCTCCAATCACACATGAATGTAATATAT [CACACA_site5458]	8.73 ± 0.35
TTAGGTTATAAATACACACACAAAAGAAAAAAAAAA [CACACA_site5625]	9.23 ± 0.55
ACCAAATCATATATAGCACACAAATTCTTTATTATT [CACACA_site8911]	8.94 ± 0.38
AGGAATATAAAGTGCACACATAATTTGGGGGCAAAA [CACACA_site258]	9.25 ± 0.44
AATAAATTTAGACACACACACACATATAAATAAATA [CACACA_site6531]	10.1 ± 0.23
GTATATTGTACCATCACACATGTAAAACATAGATGT [CACACA_site5359]	8.94 ± 0.43
TATATACAGAAACACACACACACATATATATATATA [CACACA_site2247]	10.15 ± 0.057
ATATAATAGTATATATGTACATATATTTAAATACTA [XGTACX_site1135]	8.82 ± 0.4
TACATAAAATATATCACACATATAATATATATATAT [CACACA_site5834]	8.86 ± 0.35
AAAAAATCAAAACACACACACACACTAGAAAAAAAA [CACACA_site4909]	10.1 ± 0.49
TACACAAGCAGACACACACACATATAGATTTATATA [CACACA_site6715]	9.65 ± 0.35
ATTAAATCCGCACGCACACACACATATTAATAAAAA [CACACA_site3992]	9.71 ± 0.33
AAAAAAAGGTAAAATTGTACATACGCACAAAAATAT [XGTACX_site2887]	9 ± 0.51
TACATATAAAAGTACACACACACACCCATATATATA [CACACA_site941]	10.1 ± 0.3
GTTAATTTTTGTATAGTGCAAAAATATAATAGTATG	8.64 ± 0.48
TTTTATTTATCATACACACACAGAAAAAAAAAAAAA [CACACA_site158]	8.89 ± 0.32

Sequence	gcPBM binding intensity (ln)
CATAAATACAGATATACACACATATATATATATATA [CACACA_site4528]	9.7 ± 0.45
TAAATAAATTTATACACACACACACGGATATAAATA [CACACA_site6532]	9.82 ± 0.071
AAAAAAAAAAAAAACACACACACACCCACATATACA [CACACA_site2663]	10.2 ± 0.16
TACATTTTATGCATTTGTACACAAATAAATAAATAA [XGTACX_site2652]	8.49 ± 0.42
ATTATATATATGTGCACACAAAAGATATATATATAT [CACACA_site5205]	9.95 ± 0.26
ACCTACATAACATACACACGCATATATATAATTTTA [CACACA_site2847]	9.22 ± 0.33
CATATACGCAAACACACACACATATATATATATATA [CACACA_site501]	10.3 ± 0.27
TATAATCATATATACACACACATATATATATATATA [CACACA_site2168]	9.805 ± 0.05
TTATAATATTCATAAGGTACAGTTTATATATGTTAT [XGTACX_site8442]	8.68 ± 0.4
TATTAAACTGGACACACACACACACCCATATATAAA [CACACA_site4579]	10.15 ± 0.021
AAATTCCACCAACACACACACATATAAATAAATAAA [CACACA_site1233]	9.86 ± 0.42
ACTTGTAAGAAACACACACACACACCGATATATATA [CACACA_site4594]	10.1 ± 0.31
AAAATCACAAAACACACACACACAAAAAAAAAAAAA [CACACA_site1443]	9.49 ± 0.53
ATTATTTTATATACATGTACATATTATATATAAAAG [XGTACX_site2735]	8.51 ± 0.42
GCACACACAAAAAAAGCATGCATACTAGCTATTTTT [TGCATGCA_site18]	9.37 ± 0.42
GATATTATGTGTTTGGTATTTCGATCTTGTCAGGAC [CACACA_negctrl_site426]	8.93 ± 0.41
AAAAGGAATTATAGGAAATAAATATATACAAATATA [TGCATGCA_negctrl_site528]	8.69 ± 0.58
TAAATAAGCACATACACACATACATACATACATAAA [CACACA_site4017]	9.44 ± 0.38
AAAATATAGTAACACATACACACATATATATTTATA [CACACA_site2504]	9.19 ± 0.38
AACACATACAAACACACACACAAAAAAAAAAAAAAA [CACACA_site393]	9.65 ± 0.49
TACCAATAAATGAAGGTGCGTGCTTGCCTTTGCTAT	8.95 ± 0.31
ATATATATATAAATATAAATATATATATATATATAT [CACACA_negctrl_site1685]	9.02 ± 0.23

Sequence	gcPBM binding intensity (ln)
TATATATAATATTTTTCACACACCATTTCCTTAAAC [CACACA_site1341]	9.04 ± 0.29
CATAAATGTATATAAACATGCAAGGACAGACTTTTA [TGCATGCA_site900]	8.92 ± 0.37
TTAAAAAAAAAACACACACACATACCCATATATATA [CACACA_site5768]	9.825 ± 0.021
ATAGTATACAGACACACACACACACCCATATATATA [CACACA_site1736]	10.2 ± 0.29
AAAAAGATAAAATATACATGCATATATAATATACAT [TGCATGCA_site488]	8.94 ± 0.4
CATACATACAAACACACACACATATATATACATACA [CACACA_site852]	10.1 ± 0.38
TAAAAATGTAAACACACACACATAAATATATTTTAT [CACACA_site5397]	9.45 ± 0.26
TAAAATGAATAAAATTGTACTTAATAATATTTTAAA [XGTACX_site5532]	8.23 ± 0.57
AAAAAAAAAAAAAACACACACATATATATATATATA [CACACA_site1891]	10.1 ± 0.37
AAAAAAGATAATTATGCACACACACCCACCCACCCA [CACACA_site8825]	10.085 ± 0.0071
ATCTCTATGATATATACACACAAATATACAAAAAAA [CACACA_site6605]	8.96 ± 0.45
ACACATATAATAGTTACATGCAAAAATACTTTTATT [TGCATGCA_site785]	9.03 ± 0.47
AAAAAAAAAAAAAAGACACACATATATATATATATA [CACACA_site633]	10.1 ± 0.13
CATACATACAAACACACACACATATATATATATATA [CACACA_site43]	10.16 ± 0.042
ATTATAATTATTTTGTTGCACTATTTTTGTAGGCCA [GTGCAC_site9734]	8.8 ± 0.49
TAGGAAAAGAAAAGCACACACATAAATAGATATATA [CACACA_site6382]	9.43 ± 0.54
AAAAAAAAGAAAAACACACACATATATATATATAAT [CACACA_site4707]	9.53 ± 0.42
AACAGAATAATACTAAATGAACGATTTCTCTTTATG [GTGCAC_negctrl_site376]	8.6 ± 0.51
ATTTTCTATTTTATTTGTACGTAATTTAATTTTTTT [XGTACX_site3609]	8.96 ± 0.53
TTTATATATAAATAATGTACAAAAAATTTTAAAAAG [XGTACX_site7990]	8.39 ± 0.39
TACAAATATATATGCACACACATATCTGTATATGTG [CACACA_site5663]	9.58 ± 0.26
ATACTAAAGAAACACACACACATATATATATAGAAT [CACACA_site100]	9.94 ± 0.28
